The source made the active and inactive calls. Rule for the calls: active = hit-call score of the fitted dose curve at least 0.9, where 1 is the maximum; inactive = score below 0.9.
How the values were obtained:
[1] = ATG_E_Box_CIS: Attagene CIS-FACTORIAL HepG2 Assay for human Enhancer Box (E-box) (AID 2282936); settings: HepG2 E-box cis-reporter transcription, actives raise or lower the signal
Method in brief: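 Measured 24 h post-dosing in HepG2 cells transfected with multiple cis-regulated reporter units, signal being reporter mRNA induction detected by fluorescent RT-PCR with capillary electrophoresis; gain or loss fitted against DMSO.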

[2] = ATG_EGR_CIS: Attagene CIS-FACTORIAL HepG2 Assay for human Early Growth Response 1 (EGR1) (AID 2282938); settings: HepG2 Attagene CIS-FACTORIAL EGR reporter mRNA; actives raise or lower the signal
Method in brief: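 HepG2 cells transiently transfected with cis-element-driven multiplexed reporter units, dosed for 24 h. EGR1-element reporter mRNA quantified by RT-PCR, 6-FAM labelling, HpaI digestion and capillary electrophoresis; bidirectional fit versus DMSO.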

[3] = ATG_M_19_CIS: Attagene CIS-FACTORIAL HepG2 Assay for M19 Transcription Factor (Internal Marker) (AID 2282939); settings: HepG2 Attagene CIS-FACTORIAL M19 internal marker reporter; actives raise or lower the signal
Method in brief: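 Chemical-treated HepG2 (24 h) with MRTU constructs; reporter transcripts detected by fluorescent RT-PCR fragment analysis on capillary electrophoresis. Internal background marker, DMSO as baseline.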

[4] = ATG_ERE_CIS: Attagene CIS-FACTORIAL HepG2 Assay for Estrogen Response Element (ERE) (AID 2282940); settings: HepG2 ERE cis-reporter, Attagene RNA transcript; actives raise or lower the signal
Method in brief: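 Human liver cells (HepG2) bearing transiently transfected, promoter-regulated reporter units were exposed 24 h. Reporter mRNA induction was detected by capillary electrophoresis of labelled RT-PCR products and fitted bidirectionally to DMSO.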

[5] = ATG_Ets_CIS: Attagene CIS-FACTORIAL HepG2 Assay for human Erythroblast Transformation Specific (ETS) (AID 2282941); settings: HepG2 ETS cis-reporter transcription, actives raise or lower the signal
Method in brief: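 Cis-regulated reporter mRNA induction in HepG2 (transient transfection), 24 h exposure, RT-PCR plus capillary electrophoresis detection; DMSO serves as negative control and baseline.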

[6] = target: Hepatocyte nuclear factor 3-beta (Homo sapiens) (UniProt Q9Y261); assay: ATG_FoxA2_CIS: Attagene CIS-FACTORIAL HepG2 Assay for human Forkhead box A2 (FOXA2) (AID 2282942); settings: HepG2 cis-reporter transcription factor activity, 24 h; actives raise or lower the signal
Method in brief: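 HepG2 transiently transfected with a multiplexed cis-promoter reporter library read endogenous FOXA2 activity. After 24 h compound exposure, reporter mRNA was quantified by RT-PCR, HpaI digestion and capillary electrophoresis. Bidirectional fit against DMSO.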

[7] = ATG_FoxO_CIS: Attagene CIS-FACTORIAL HepG2 Assay for human Forkhead box O (FoxO) (AID 2282943); settings: HepG2 Attagene cis-reporter, FoxO element, mRNA; actives raise or lower the signal
Method in brief: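 24 h chemical exposure, HepG2 with transient cis-MRTU transfection. RNA extraction, oligo(dT) RT, reporter-specific PCR, primer-extension labelling, HpaI digestion, CE fragment analysis; bidirectional fit, DMSO baseline.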

[8] = ATG_GATA_CIS: Attagene CIS-FACTORIAL HepG2 Assay for human GATA Binding Protein (AID 2282944); settings: HepG2 GATA cis-element reporter, Attagene multiplex mRNA; actives raise or lower the signal
Method in brief: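 Transfected cis-reporter HepG2 cells were treated with chemicals for 24 hours. Total RNA was then converted to cDNA, amplified with reporter-specific primers and analysed by fluorescent capillary electrophoresis, using DMSO-treated wells as baseline.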

[9] = ATG_GLI_CIS: Attagene CIS-FACTORIAL HepG2 Assay for human Zinc Finger Protein GLI1 (AID 2282945); settings: HepG2, Attagene cis-factorial reporter mRNA, GLI element; actives raise or lower the signal
Method in brief: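 HepG2 cells transiently transfected with cis-promoter multiplexed reporter units report endogenous transcription factor activity. After 24 h chemical exposure, reporter mRNA was quantified by RT-PCR, 6-FAM labelling, HpaI digestion and capillary electrophoresis, with bidirectional fitting against DMSO.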

[10] = target: Bile acid receptor (Homo sapiens) (UniProt Q96RI1); assay: ATG_IR1_CIS: Attagene CIS-FACTORIAL HepG2 Assay for human Nuclear Receptor Subfamily 1 Group H Member 4 (NR1H4), IR1 submotif (AID 2282946); settings: IR1 reporter transcription, actives raise or lower the signal
Method in brief: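 Readout: reporter transcript levels by RT-PCR with fluorescent capillary electrophoresis, from HepG2 cells transiently transfected with multiplexed cis-regulated reporters and dosed 24 h. Gain- or loss-of-signal fitted versus DMSO negative control.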

[11] = ATG_GRE_CIS: Attagene CIS-FACTORIAL HepG2 Assay for human Glucocorticoid Response Elements (GRE) (AID 2282947); settings: HepG2 GRE cis-reporter, Attagene multiplex mRNA; actives raise or lower the signal
Method in brief: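 HepG2, transient cis-reporter transfection, 24 h. Reporter mRNA: RT-PCR then CE, fluorescence. Fit both directions vs DMSO.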

[12] = ATG_ISRE_CIS: Attagene CIS-FACTORIAL HepG2 Assay for human Interferon Regulatory Factor 1 (IRF1) binding to an Interferon-Stimulated Response Element (ISRE) (AID 2282948); settings: HepG2 ISRE cis-reporter (Attagene), mRNA transcription readout; actives raise or lower the signal
Method in brief: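 Multiplexed mRNA reporter readout in human liver HepG2 cells: cis-element-driven reporters transfected, compound added for 24 h, transcripts amplified, fluorescently labelled and sized by capillary electrophoresis; curve fitting bidirectional against DMSO.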

[13] = ATG_M_32_CIS: Attagene CIS-FACTORIAL HepG2 Assay for M32 Transcription Factor (Internal Marker) (AID 2282949); settings: HepG2 Attagene cis-factorial M32 reporter, mRNA; actives raise or lower the signal;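 note: background control marker of the multiplexed CIS panel rather than a real target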
Method in brief: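 Using DMSO as baseline, bidirectional curve fits were applied to reporter mRNA signals. These came from transiently transfected HepG2 cells exposed for 24 h, with RNA analysed by RT-PCR, FAM primer extension, HpaI digestion and CE.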

[14] = target: Hypoxia-inducible factor 1-alpha (Homo sapiens) (UniProt Q16665); assay: ATG_HIF1a_CIS: Attagene CIS-FACTORIAL HepG2 Assay for human Hypoxia Inducible Factor 1 (HIF1A) (AID 2282951); settings: HepG2 Attagene cis-factorial HIF1a reporter transcription; actives raise or lower the signal
Method in brief: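 HepG2 cells transiently transfected with multiple cis-regulated reporter transcription units measure endogenous transcription factor activity. After 24 h exposure, reporter mRNA is quantified by RT-PCR with 6-FAM labelling, HpaI digestion and capillary electrophoresis. Bidirectional fitting against DMSO.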

[15] = target: Hepatocyte nuclear factor 6 (Homo sapiens) (UniProt Q9UBC0); assay: ATG_HNF6_CIS: Attagene CIS-FACTORIAL HepG2 Assay for human Hepatocyte Nuclear Factor 6 (HNF6) (AID 2282952); settings: HepG2 Attagene cis-factorial HNF6 reporter transcription; actives raise or lower the signal
Method in brief: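 Using cis-element reporters in HepG2 liver cells, the assay tracks endogenous factor-driven transcription 24 h post-dosing. Signal comes from 6-FAM-labelled, HpaI-digested RT-PCR fragments, with gain or loss scored against DMSO.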

[16] = target: Heat shock factor protein 1 (Homo sapiens) (UniProt Q00613); assay: ATG_HSE_CIS: Attagene CIS-FACTORIAL HepG2 Assay for human Heat Shock Transcription Factor 1 (HSE) (AID 2282953); settings: HepG2 HSE cis-reporter, Attagene RNA transcription; actives raise or lower the signal
Method in brief: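 Liver-derived HepG2 cells carry transiently introduced multiple reporter units governed by cis promoters. Reporter RNA measured 24 h post-dose through reverse transcription, PCR amplification, fluorescent labelling and capillary electrophoresis, normalised to DMSO.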

[17] = ATG_MRE_CIS: Attagene CIS-FACTORIAL HepG2 Assay for human Metal Responsive Element (MRE) (AID 2282954); settings: HepG2 MRE cis-reporter transcription, Attagene multiplex; actives raise or lower the signal
Method in brief: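 Readout: capillary electrophoresis of 6-FAM-labelled, HpaI-digested RT-PCR reporter products. System: HepG2 cells carrying transient multiplexed cis reporters, dosed 24 h. Analysis: bidirectional fit, DMSO baseline.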

[18] = ATG_M_61_CIS: Attagene CIS-FACTORIAL HepG2 Assay for M61 Transcription Factor (Internal Marker) (AID 2282937); settings: HepG2 Attagene CIS-FACTORIAL M61 internal marker reporter; actives raise or lower the signal
Method in brief: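 HepG2 cells transiently transfected with multiplexed cis-promoter reporter units reporting endogenous transcription factor activity, measured 24 h after dosing. Reporter mRNA quantified by RT-PCR and capillary electrophoresis; bidirectional fit against DMSO baseline.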

[19] = ATG_M_06_CIS: Attagene CIS-FACTORIAL HepG2 Assay for M06 Transcription Factor (Internal Marker) (AID 2282950); settings: HepG2 Attagene CIS-FACTORIAL M06 internal marker reporter; actives raise or lower the signal
Method in brief: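 Cells (HepG2, transiently carrying cis-driven reporter units) receive chemical for 24 h before RNA isolation. Reporter cDNA is PCR-amplified, FAM-labelled by primer extension, HpaI-digested and sized on a capillary analyser.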

Measured: outcome

Chain of Bile acid receptor (Homo sapiens) (Q96RI1 whole entry, looked up): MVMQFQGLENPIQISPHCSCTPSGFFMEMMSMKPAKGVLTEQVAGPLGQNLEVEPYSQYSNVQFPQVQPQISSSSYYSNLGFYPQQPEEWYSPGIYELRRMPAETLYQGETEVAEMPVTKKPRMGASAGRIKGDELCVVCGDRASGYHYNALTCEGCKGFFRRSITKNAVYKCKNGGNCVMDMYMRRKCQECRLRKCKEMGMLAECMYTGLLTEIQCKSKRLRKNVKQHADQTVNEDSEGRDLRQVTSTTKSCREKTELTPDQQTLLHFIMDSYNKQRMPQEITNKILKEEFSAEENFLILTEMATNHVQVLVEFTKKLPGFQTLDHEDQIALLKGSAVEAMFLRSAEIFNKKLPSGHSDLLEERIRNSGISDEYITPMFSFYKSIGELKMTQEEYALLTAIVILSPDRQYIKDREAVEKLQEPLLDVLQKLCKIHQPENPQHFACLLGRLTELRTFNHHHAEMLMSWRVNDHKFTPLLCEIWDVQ
Chain of Hepatocyte nuclear factor 3-beta (Homo sapiens) (Q9Y261 whole entry, looked up): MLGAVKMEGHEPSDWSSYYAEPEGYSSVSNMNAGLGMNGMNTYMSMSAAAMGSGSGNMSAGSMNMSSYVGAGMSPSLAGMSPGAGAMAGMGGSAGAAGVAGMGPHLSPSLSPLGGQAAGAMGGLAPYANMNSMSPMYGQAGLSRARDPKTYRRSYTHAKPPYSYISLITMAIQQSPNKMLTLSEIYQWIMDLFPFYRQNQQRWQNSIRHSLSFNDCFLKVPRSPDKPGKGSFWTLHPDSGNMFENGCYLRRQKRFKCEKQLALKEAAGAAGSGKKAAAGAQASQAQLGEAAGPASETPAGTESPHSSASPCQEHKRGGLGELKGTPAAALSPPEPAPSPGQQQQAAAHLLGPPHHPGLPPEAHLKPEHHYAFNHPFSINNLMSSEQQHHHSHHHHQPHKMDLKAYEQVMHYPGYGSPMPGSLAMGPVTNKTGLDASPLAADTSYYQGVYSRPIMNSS
Chain of Hypoxia-inducible factor 1-alpha (Homo sapiens) (Q16665 whole entry, looked up): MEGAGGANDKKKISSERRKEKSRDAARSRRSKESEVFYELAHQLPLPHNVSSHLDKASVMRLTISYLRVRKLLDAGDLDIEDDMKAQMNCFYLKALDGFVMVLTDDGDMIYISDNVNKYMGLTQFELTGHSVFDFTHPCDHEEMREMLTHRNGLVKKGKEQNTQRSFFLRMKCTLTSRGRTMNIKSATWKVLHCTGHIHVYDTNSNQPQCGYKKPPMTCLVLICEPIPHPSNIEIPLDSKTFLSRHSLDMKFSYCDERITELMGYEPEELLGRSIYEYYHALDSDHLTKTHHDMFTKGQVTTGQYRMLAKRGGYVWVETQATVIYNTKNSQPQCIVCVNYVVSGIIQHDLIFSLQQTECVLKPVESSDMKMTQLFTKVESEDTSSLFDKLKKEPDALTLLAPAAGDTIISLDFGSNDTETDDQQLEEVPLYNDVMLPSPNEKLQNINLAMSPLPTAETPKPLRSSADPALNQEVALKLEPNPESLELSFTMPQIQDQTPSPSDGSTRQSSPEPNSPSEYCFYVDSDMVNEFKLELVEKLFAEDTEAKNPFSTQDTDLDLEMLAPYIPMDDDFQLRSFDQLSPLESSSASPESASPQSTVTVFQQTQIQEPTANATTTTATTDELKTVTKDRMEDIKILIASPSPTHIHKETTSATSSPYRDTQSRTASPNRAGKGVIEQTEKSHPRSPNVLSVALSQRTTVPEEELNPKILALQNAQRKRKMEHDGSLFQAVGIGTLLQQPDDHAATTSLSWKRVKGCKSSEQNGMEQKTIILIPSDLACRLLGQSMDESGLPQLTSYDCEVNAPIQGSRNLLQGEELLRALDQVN
Chain of Hepatocyte nuclear factor 6 (Homo sapiens) (Q9UBC0 whole entry, looked up, the tested form may be a part): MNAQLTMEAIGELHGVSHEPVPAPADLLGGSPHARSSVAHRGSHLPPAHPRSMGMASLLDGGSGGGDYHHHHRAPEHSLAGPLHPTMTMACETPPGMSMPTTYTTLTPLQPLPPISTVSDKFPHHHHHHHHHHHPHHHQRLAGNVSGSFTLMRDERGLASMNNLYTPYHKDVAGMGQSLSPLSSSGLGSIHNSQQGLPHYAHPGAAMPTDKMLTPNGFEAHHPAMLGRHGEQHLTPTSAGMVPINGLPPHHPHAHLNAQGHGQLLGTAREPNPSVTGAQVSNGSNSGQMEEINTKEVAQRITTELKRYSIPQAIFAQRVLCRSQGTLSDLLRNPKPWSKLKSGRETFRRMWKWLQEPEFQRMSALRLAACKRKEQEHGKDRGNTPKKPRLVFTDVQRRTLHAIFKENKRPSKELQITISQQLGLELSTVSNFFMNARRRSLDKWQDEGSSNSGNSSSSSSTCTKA
Chain of Heat shock factor protein 1 (Homo sapiens) (Q00613 whole entry, looked up): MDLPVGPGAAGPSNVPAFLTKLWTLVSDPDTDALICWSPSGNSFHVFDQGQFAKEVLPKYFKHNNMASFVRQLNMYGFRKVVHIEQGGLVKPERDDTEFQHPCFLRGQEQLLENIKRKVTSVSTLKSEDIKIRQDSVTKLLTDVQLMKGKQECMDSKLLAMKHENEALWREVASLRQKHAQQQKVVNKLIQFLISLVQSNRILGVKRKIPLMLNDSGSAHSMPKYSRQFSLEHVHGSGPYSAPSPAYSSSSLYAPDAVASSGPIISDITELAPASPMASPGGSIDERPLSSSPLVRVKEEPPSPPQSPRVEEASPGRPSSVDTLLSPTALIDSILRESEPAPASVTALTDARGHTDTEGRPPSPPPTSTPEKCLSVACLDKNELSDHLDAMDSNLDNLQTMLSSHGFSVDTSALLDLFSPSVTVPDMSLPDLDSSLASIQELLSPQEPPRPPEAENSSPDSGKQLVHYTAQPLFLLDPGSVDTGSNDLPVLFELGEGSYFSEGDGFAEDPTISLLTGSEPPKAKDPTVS

O=C(O)C(F)(OC(F)(F)C(F)(OC(F)(F)C(F)(OC(F)(F)C(F)(F)C(F)(F)F)C(F)(F)F)C(F)(F)F)C(F)(F)F (stereo not drawn)
not listed: [18] | [19]
inactive: all other assays above

O=C(O)C(F)(F)C(F)(F)C(F)(F)C(F)(F)F
not listed: [1] | [18] | [19]
inactive: all other assays above

CC(C)(C)c1ccc(OC2CCCCC2O)cc1 (stereo not drawn)
not listed: [1] | [16]
inactive: all other assays above

FC(F)(F)C(F)(F)C(F)(F)C(F)(F)C(F)(F)C(F)(F)C(F)(F)C(F)(F)CCS
not listed: [16]
inactive: all other assays above

From PubChem BioAssay (EPA / NIEHS)
